Assay outcomes deposited in PubChem by National Center for Advancing Translational Sciences (NCATS).
ELG1 DNA repair: blocks ELG1-dependent DNA repair in HEK293T cells; HEK293T ELG1-luciferase reporter, luminescence, 16 h; DNA damage induced by 5-fluorouridine; Potency, µM (top dose mostly 46.1 µM), hits mostly inhibitors; 2.3% of 330,000 active; AID 504467; further: nearly all actives have a fitted effect of over 55% in size
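DMSO vehicle served as the neutral condition. Each well held 2,000 cells given 5-fluorouridine plus compound; after 16 hr at 37 °C/5% CO2, ONE-Glo was added and luciferase measured 30 min later.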
Rango dissoc inh: inhibition of RanGTP-driven Rango-importin beta dissociation | Biochemical FRET Rango-importin beta, RanGTP-induced dissociation | Potency, µM (doses to about 46.1 µM) | 0.071% of 340,000 active; calls by dose curve; further: nearly all actives have a fitted effect of over 45% in size
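Rango (0.1 uM)–importin beta (0.25 uM) complex; RanGTP-RCC1 trigger; 45 min RT; CFP/YFP FRET read.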
Tb PFK inh: blocks T. brucei phosphofructokinase | T. brucei PFK, ADP-Glo luminescence | Potency, µM (top dose mostly 57.5 µM), hits mostly inhibitors | 0.17% of 330,000 active | AID 485367; further: nearly all actives have a fitted effect of over 60% in size
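PFK 1.25 nM, F6P 0.5 mM, ATP 0.1 mM, 0.1 M TEA pH 8.0, 5 mM MgCl2, 0.01% Tween20, 0.1% BSA; 45 min RT. ADP-Glo readout. qHTS titration up to 57 uM; curves fitted, compounds curve-classed.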
Tb PGK inh: inhibitors of T. brucei phosphoglycerate kinase | P07378 | PGK/GAPDH coupled, Kinase-Glo luminescence, 60 min | Potency, µM (top dose mostly 57.5 µM), actives largely listed as inhibitors | 0.043% of 380,000 active; further: nearly all actives have a fitted effect of over 60% in size
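Luminescent ATP detection (Kinase-Glo Plus) follows a 60-minute room-temperature incubation, with wells lacking PGK as controls. Buffer: 100 mM TEA (pH 7.6), 5 mM MgCl2, 0.01% Tween-20. Coupling enzyme GAPDH (100 nM final) supplies unstable 1,3-BPG in-well.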
PKM2 act: activators of human pyruvate kinase M2; purified PKM2, Kinase-Glo ATP luminescence, activation; response scale: 0% is enzyme alone, no compound; Potency, µM (titrated, usually from 57.5 µM), most hits filed as activators; 0.34% of 260,000 active; AID 1631; further: nearly all actives have a fitted effect of over 55% in size
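Kinase-Glo luminescence reports ATP generated from ADP (0.1 mM) and PEP (0.5 mM) by purified hPK-M2 after 1 h at room temperature, pH 7.2 imidazole buffer; intermediate enzyme activity allows detecting inhibitors and activators.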
Rango complex inh: inhibitors of Rango-importin beta complex formation; Rango CFP/YFP FRET sensor + importin beta, 45 min; Q14974; 0.031% of 340,000 active; Potency, µM (doses to about 92.2 µM); AID 540263; calls by dose curve; further: nearly all actives have a fitted effect of over 15% in size
Target sequence (Q14974 whole entry, looked up): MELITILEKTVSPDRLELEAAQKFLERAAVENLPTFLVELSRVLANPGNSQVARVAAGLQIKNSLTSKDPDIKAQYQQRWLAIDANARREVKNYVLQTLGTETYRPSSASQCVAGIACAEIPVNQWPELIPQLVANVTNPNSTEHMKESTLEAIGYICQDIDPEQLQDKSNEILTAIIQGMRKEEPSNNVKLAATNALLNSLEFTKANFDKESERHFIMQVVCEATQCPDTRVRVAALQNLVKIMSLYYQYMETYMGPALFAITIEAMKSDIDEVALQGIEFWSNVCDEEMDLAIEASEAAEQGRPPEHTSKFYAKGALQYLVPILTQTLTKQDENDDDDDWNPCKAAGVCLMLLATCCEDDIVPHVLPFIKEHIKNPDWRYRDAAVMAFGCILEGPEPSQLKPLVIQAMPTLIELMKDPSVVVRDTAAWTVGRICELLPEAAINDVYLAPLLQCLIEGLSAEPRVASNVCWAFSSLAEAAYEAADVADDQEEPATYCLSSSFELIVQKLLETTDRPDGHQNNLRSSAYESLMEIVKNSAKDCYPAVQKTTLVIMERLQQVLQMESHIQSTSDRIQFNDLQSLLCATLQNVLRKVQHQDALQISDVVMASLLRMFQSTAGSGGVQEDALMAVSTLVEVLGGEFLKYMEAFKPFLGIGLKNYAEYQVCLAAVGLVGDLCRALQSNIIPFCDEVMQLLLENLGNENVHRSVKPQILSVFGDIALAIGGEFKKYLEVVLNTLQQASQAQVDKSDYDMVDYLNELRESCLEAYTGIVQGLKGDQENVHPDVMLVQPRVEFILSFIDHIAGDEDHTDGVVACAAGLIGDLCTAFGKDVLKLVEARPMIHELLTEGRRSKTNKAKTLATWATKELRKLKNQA
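FRET biosensor Rango (snurportin 1 IBB between N-terminal EYFP and C-terminal Cerulean), 50 nM in PBS/1 mM DTT/0.02% Tween-20/0.1% BSA, preincubated 5 min RT with compound; 0.125 microM importin beta added, 45 min RT, CFP/YFP FRET ratio read.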
Each line names hits and unclear results; the compound was inactive in the other large screens; ! = not confirmed by another sample. The list is not random: actives were taken first. Their share in the collection is about 2.4%. Unless noted, the call rests on the fitted dose curve; in most records, active means well fitted curve in the direction sought with a large enough effect; inconclusive means small, poorly fitted or top-dose-only effect, or another doubt; inactive means no such curve, though single readings can be large; an effect the other way counts as inactive or inconclusive.

Cc1sc2ncnc(N3CCC(C(=O)N(C)CC(=O)Nc4ccccc4Cl)CC3)c2c1C	ELG1 DNA repair 7.3µM
CCN(CC)C(=O)CSc1nc2ccccc2c(=O)n1CCC(=O)NCc1ccc(F)cc1	ELG1 DNA repair 12µM
COCc1[nH]nc2c1C(c1cc(OC)c(O)c(OC)c1)C(C#N)=C(N)O2 (stereo not given)	ELG1 DNA repair 18.4µM, Rango complex inh inconclusive
N#C/C(=C\c1cn(-c2ccccc2)nc1-c1cccnc1)c1nnc2n1CCCCC2	ELG1 DNA repair 21µM
COc1ccc(C2=C3C(=O)OCC3Cc3ncn(Cc4ccccc4)c32)cc1 (stereo not given)	none (no result: PKM2 act)
Nc1nonc1-c1nc2ccccc2n1Cc1cccc(Cl)c1	none (no result: ELG1 DNA repair, Rango dissoc inh, Tb PFK inh, PKM2 act, Rango complex inh)
O=C(OCc1cn([C@H]2CN(C(=O)c3cccs3)[C@@H](c3ccc(Cl)cc3)C[C@@H]2O)nn1)c1ccccc1	none (no result: ELG1 DNA repair, Rango dissoc inh, Tb PFK inh, PKM2 act, Rango complex inh)
O=C(NCC1CCCO1)/C(=C/c1cn(-c2ccccc2)nc1-c1cccnc1)NC(=O)c1ccccc1 (stereo not given)	ELG1 DNA repair 21µM
Cn1ncc2c(Nc3ccc(Cl)c(Cl)c3)ncnc21	ELG1 DNA repair inconclusive (no result: PKM2 act)
Cc1ccc(N(C)S(=O)(=O)c2cccc(C(=O)OCC(=O)c3c(N)n(C)c(=O)n(C)c3=O)c2)cc1	ELG1 DNA repair 16µM (no result: PKM2 act)
CCC1CN(C(=O)N2CCC(C(=O)N(C)Cc3ccccc3)CC2)c2ccccc2O1 (stereo not given)	none (no result: ELG1 DNA repair, Rango dissoc inh, Tb PFK inh, PKM2 act, Rango complex inh)
C=CCOc1c(Cl)cc(CNCCCN2CCOCC2)cc1OC	none
O=C(CCC1CCCN(C(=O)COc2ccccc2)C1)N1CCN(c2ccccn2)CC1 (stereo not given)	ELG1 DNA repair 21µM
COC(=O)c1ccc2c(c1)N(C)S(=O)(=O)c1cnc(SCC(=O)C(C)(C)C)nc1-2	ELG1 DNA repair 16µM
Cc1cc2nnc(SCC(=O)Nc3ccc(Cl)cc3)n2c(N)n1	PKM2 act inconclusive
CCOc1ccc(NC(=S)N(CCN2CCOCC2)Cc2cc3cc4c(cc3[nH]c2=O)OCO4)cc1	ELG1 DNA repair 21µM
O=C(c1cc(-c2cccc(Cl)c2)nc2ccccc12)N1CCN(c2ccccn2)CC1	ELG1 DNA repair 23µM
COc1cc(C)ccc1N(CCCN1C(=O)c2cccc3cccc(c23)C1=O)C(=O)c1cccs1	ELG1 DNA repair 21µM
COc1ccc(S(=O)(=O)N2CCOCC2)cc1NC(=O)c1cccs1	none (no result: PKM2 act)
CNC(=S)N1CCN(S(=O)(=O)c2ccc3ccccc3c2)CC1	PKM2 act 20µM
Cc1ccccc1Cn1c(O)c(N=NC(=S)Nc2ccccc2F)c2ccccc21	ELG1 DNA repair 5.8µM
Cc1cc(C)c2c(N)c(C(=O)c3cccc(Cl)c3)sc2n1	ELG1 DNA repair 25.9µM, Rango dissoc inh inconclusive, Rango complex inh inconclusive
O=C(Nc1ccccc1)c1cccc(N2C(=O)C3C4C=CC(C5CC45)C3C2=O)c1 (stereo not given)	ELG1 DNA repair inconclusive (no result: PKM2 act)
CCCCN(CC)CCNC(=O)c1nn(-c2ccc(OC)cc2)c(=O)c2c1c1ccccc1n2C	ELG1 DNA repair inconclusive
CCOc1ccc(/C=N/NC(=S)Nc2c(C)cccc2C)cc1	ELG1 DNA repair 18µM
CCOC(=O)C1=C(OCc2ccc(Cl)cc2)C2C=C(C)C=CC2N=C1 (stereo not given)	ELG1 DNA repair 16µM
O=C(CN1C(=O)NC(Cc2c[nH]c3ccccc23)C1=O)Nc1cccc(S(=O)(=O)N2CCCCCC2)c1 (stereo not given)	ELG1 DNA repair 21µM
O=c1ccc2cc(S(=O)(=O)Nc3ccc(F)cc3)ccc2o1	PKM2 act inconclusive
CC(C)[C@H](NC(=O)c1ccc(C(C)(C)C)cc1)C(=O)N1CCN(Cc2ccc3c(c2)OCO3)CC1	ELG1 DNA repair 16µM (no result: PKM2 act)
COc1ccc2[nH]c3c(N4CCN(Cc5ccc6c(c5)OCO6)CC4)ncnc3c2c1	ELG1 DNA repair 26µM
Cc1sc2ncnc(N3CCC(C(=O)N(C)CC(=O)Nc4ccccc4Br)CC3)c2c1C	ELG1 DNA repair inconclusive
CN(C)S(=O)(=O)c1cccc(C(=O)OCC(=O)c2c(N)n(C)c(=O)n(C)c2=O)c1	none
CCNC(=S)N/N=C/c1ccc(OCCOc2ccccc2C)cc1	none
COc1ccc(/C=C2\SC(=S)N(CCCC(=O)Nc3cc(C)on3)C2=O)cc1OC	ELG1 DNA repair 7.3µM
COC(=O)C1C(=O)C2=C(CC1C)NC(C)=C(C(=O)OCc1ccc(OC)cc1)C2c1ccc(C)o1 (stereo not given)	ELG1 DNA repair inconclusive, Rango complex inh inconclusive
COc1ccc(NC(=S)N2CCC(C(=O)c3ccc(C)cc3)CC2)cc1	none
O=C1c2ccccc2C(=O)N1CCCOc1ccccc1	ELG1 DNA repair inconclusive
CSC1=C(C#N)C(=O)NC(c2ccc(Cl)cc2)S1 (stereo not given)	none
COc1ccc(CNS(=O)(=O)c2cc(-c3cc(C)no3)ccc2C)cc1OC	ELG1 DNA repair 23.1µM (no result: PKM2 act)
COc1ccc(CCN(C)C(=O)c2cc(S(=O)(=O)NCc3ccccc3)ccc2C)cc1OC	ELG1 DNA repair 8.2µM (no result: PKM2 act)
NS(=O)(=O)c1ccc2c(c1)C(=NO)c1cc(S(N)(=O)=O)ccc1-2	PKM2 act 4µM
COc1ccc(OC)c(-c2nc3c(C)n[nH]c(=O)c3[nH]2)c1	ELG1 DNA repair 6.5µM, Rango complex inh inconclusive
CN1N=C2c3ccccc3CCC2C1c1ccc(Cl)cc1 (stereo not given)	ELG1 DNA repair inconclusive
N#CC1(NC(=O)Cn2ncc(Cl)c(Cl)c2=O)CCCCC1	ELG1 DNA repair 5.8µM (no result: PKM2 act)
Cc1ccc(-c2nnn3c2nc(NCCc2ccc(Cl)cc2)c2ccccc23)cc1	none (no result: ELG1 DNA repair, Rango dissoc inh, Tb PFK inh, PKM2 act, Rango complex inh)
Cc1cccc2cc(CN(CC3CCCO3)C(=S)NCc3ccco3)c(=O)[nH]c12 (stereo not given)	ELG1 DNA repair 18µM
Cn1c(N)c(C(=O)COC(=O)c2cc(-c3ccco3)nc3ccccc23)c(=O)n(Cc2ccccc2)c1=O	none (no result: Rango dissoc inh, Tb PGK inh, Rango complex inh)
COc1ccc(-c2oc3ccccc3c2C#CC(C)(C)O)cc1	ELG1 DNA repair 13µM (no result: PKM2 act)
O=C(CN1CCCCC1)Nc1ccc(S(=O)(=O)c2ccc(NC(=O)CN3CCCCC3)cc2)cc1	none (no result: ELG1 DNA repair, Tb PFK inh, PKM2 act)
